Results: PubChem BioAssay (Tox21)
Records with an inconclusive call do not appear. The source made the active and inactive calls. Unless noted, the call rests on the fitted dose curve; in most records, active means well fitted curve in the direction sought with a large enough effect in the repeat runs; inconclusive means weak or mixed curves; inactive means no such curve, though single readings can be large; an effect the other way counts as inactive or inconclusive.

Tests used:
[1] = qHTS assay to identify small molecule antagonists of the retinoid acid receptor (RAR) signaling pathway - cell viability counter screen (AID 1159551); further: nearly all actives have a fitted effect of over 35% in size
Outline: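 In this counter screen, the RARE-luciferase line C3RL4 was exposed for 6 h at 37 C and 5% CO2 to compounds with retinol at 1 uM final. Cellular ATP, read by luminescence, served as the viability measure.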

[2] = qHTS assay to identify small molecule antagonists of the estrogen related receptor (ERR) signaling pathway from Tox21 library - cell viability counter screen (AID 1224834); further: nearly all actives have a fitted effect of over 30% in size
Outline: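 Counter screen run in ERR cells (2,000 cells/well): cells pre-incubated 6 h, then treated with compounds for 17.5 h at 37 C. Fluorescence was read 30 min after CellTiter-Fluor addition.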

[3] = biological target: Luciferin 4-monooxygenase (Photinus pyralis) (UniProt P08659); assay: qHTS assay to identify small molecule inhibitors of firefly luciferase (AID 1224835); further: series mostly up to about 120 µM; nearly all actives have a fitted effect of over 25% in size
Outline: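 Quantitative HTS format; KM concentrations of both substrates. Purified P. pyralis FLuc activity quantified from luminescence images.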

[4] = qHTS assay to identify small molecule agonists of the constitutive androstane receptor (CAR) signaling pathway - cell viability counter screen (AID 1224836); further: series mostly up to about 92 µM; nearly all actives have a fitted effect of over 45% in size
Outline: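 HepG2-CYP2B6-hCAR, 2500 cells/well, 4 h pre-incubation; cpd 15 conc + PK11195 0.75 uM final; 23 h, 37 C/5% CO2; CellTiter-Fluor, fluorescence.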

[5] = qHTS assay to identify small molecule antagonists of the constitutive androstane receptor (CAR) signaling pathway - cell viability counter screen (AID 1224837); further: series mostly up to about 92 µM; nearly all actives have a fitted effect of over 45% in size
Outline: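 CITCO at 50 nM final was added alongside compounds (15 concentrations) to double-stable hCAR/CYP2B6-2.2kb HepG2 cells. Following 23 hr at 37 C, cell viability was quantified by CellTiter-Fluor fluorescence intensity.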

[6] = qHTS assay to identify small molecule antagonists of the estrogen related receptor signaling pathway with the pleiotropic PPARgamma coactivator (PGC) from Tox21 10K library - cell viability counter screen (AID 1224840; active means well fitted cell-killing curve with a large enough effect in the repeat runs, not every such curve was filed as active; further: nearly all actives have a fitted effect of over 40% in size)
Outline: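 Readout: fluorescence intensity from CellTiter-Fluor after 30 min at 37 C/5% CO2. Preceded by 17.5 h treatment of PGC/ERR cells with DMSO-dissolved compounds, added 6 h post-seeding.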

[7] = qHTS assay to identify small molecule antagonists of the estrogen related receptor signaling pathway with the pleiotropic PPARgamma coactivator (PGC) from Tox21 10K library (AID 1224841; call rule not given here; further: series mostly up to about 92 µM; actives are mostly falling curves and most rising ones were filed inactive; nearly all actives have a fitted effect of over 50% in size)
Outline: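 One-Glo luminescence, measured after half an hour at room temperature, quantified reporter output of PGC/ERR cells. These had been plated at 2,000 per well, incubated 6 h, dosed with compounds in DMSO, then kept 18 h at 37 C.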

[8] = qHTS assay to identify small molecule agonists of the estrogen related receptor signaling pathway with the pleiotropic PPARgamma coactivator (PGC) from Tox21 10K library (AID 1224842); further: nearly all actives have a fitted effect of over 15% in size
Outline: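 PGC/ERR reporter cells (NTP line) were seeded 2,000 per well, rested 6 h at 37 C/5% CO2, then pin-dosed with compounds in DMSO for 18 h at 37 C; luciferase read by One-Glo luminescence after 30 min at room temperature.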

[9] = qHTS assay to identify small molecule agonists of the hypoxia (HIF-1) signaling pathway - cell viability counter screen (AID 1224844; calls by dose curve; further: nearly all actives have a fitted effect of over 50% in size)
Outline: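 In this counter screen, HRE-bla ME-180 cell viability after 17 hrs of compound exposure at 37C was read by CellTiter-Glo luminescence, multiplexed with the beta-lactamase reporter measurement.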

[10] = qHTS assay to identify small molecule agonists of H2AX (AID 1224845; active means well fitted activation curve with a large enough effect in the signal ratio in the repeat runs, not every such curve was filed as active; the % refers to the signal ratio)
Outline: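 Wild-type CHO-K1 cells plated overnight, then exposed 3 hr at 37C to compounds at 15 concentrations (0.76% DMSO). Lysed, then HTRF anti-pH2AX(S139)-cryptate/anti-H2AX-d2 detection after 24 hr at room temperature; emissions 665 and 620 nm.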

[11] = biological target: Nuclear receptor subfamily 1 group I member 3 (Homo sapiens) (UniProt Q14994); assay: qHTS assay to identify small molecule antagonists of the constitutive androstane receptor (CAR) signaling pathway (AID 1224838); further: nearly all actives have a fitted effect of over 40% in size
Outline: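 Inhibition of CITCO-driven (50 nM final) CYP2B6 reporter expression is measured in HepG2 cells stably carrying hCAR. Fifteen compound concentrations are applied for 24 h at 37 C, followed by luciferase luminescence.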

[12] = biological target: Nuclear receptor subfamily 1 group I member 3 (Homo sapiens) (UniProt Q14994); assay: qHTS assay to identify small molecule agonists of the constitutive androstane receptor (CAR) signaling pathway (AID 1224839); further: series mostly up to about 92 µM; nearly all actives have a fitted effect of over 15% in size
Outline: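 HepG2-CYP2B6-hCAR cells, 2500/well, 4 h pre-incubation; compounds 15 conc.; PK11195 0.75 uM final; 24 h, 37 C/5% CO2; ONE-Glo luciferase read.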

[13] = biological target: Thyrotropin receptor (Homo sapiens) (UniProt P16473); assay: qHTS assay to identify small molecule agonists of the thyroid stimulating hormone receptor (TSHR) signaling pathway (AID 1224843; calls by dose curve; further: nearly all actives have a fitted effect of over 45% in size)
Outline: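 Compounds are titrated over 15 concentrations, in triplicate, onto TSHR-HEK293 cells seeded at 800/well. Plates sit 30 min at room temperature before cAMP-d2 and anti-cAMP cryptate are added; signal is read after a further hour.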

Measured: Potency

Chain of Luciferin 4-monooxygenase (Photinus pyralis) (P08659 whole entry, looked up): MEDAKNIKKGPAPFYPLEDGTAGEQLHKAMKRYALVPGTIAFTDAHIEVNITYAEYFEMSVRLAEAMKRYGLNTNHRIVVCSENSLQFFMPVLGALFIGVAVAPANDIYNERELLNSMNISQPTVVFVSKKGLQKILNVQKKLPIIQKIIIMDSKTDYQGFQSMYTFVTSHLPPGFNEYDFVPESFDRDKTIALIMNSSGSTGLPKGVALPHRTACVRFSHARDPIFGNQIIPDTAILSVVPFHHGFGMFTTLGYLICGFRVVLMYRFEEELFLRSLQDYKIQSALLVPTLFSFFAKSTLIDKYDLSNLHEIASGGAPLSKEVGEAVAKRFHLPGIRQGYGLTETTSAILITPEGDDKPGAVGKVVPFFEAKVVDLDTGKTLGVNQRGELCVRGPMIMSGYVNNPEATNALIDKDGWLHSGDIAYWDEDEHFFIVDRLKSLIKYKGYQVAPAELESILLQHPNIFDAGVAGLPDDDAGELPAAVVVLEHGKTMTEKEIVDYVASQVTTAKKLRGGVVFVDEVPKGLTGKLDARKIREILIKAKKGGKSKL
Chain of Nuclear receptor subfamily 1 group I member 3 (Homo sapiens) (Q14994 whole entry, looked up): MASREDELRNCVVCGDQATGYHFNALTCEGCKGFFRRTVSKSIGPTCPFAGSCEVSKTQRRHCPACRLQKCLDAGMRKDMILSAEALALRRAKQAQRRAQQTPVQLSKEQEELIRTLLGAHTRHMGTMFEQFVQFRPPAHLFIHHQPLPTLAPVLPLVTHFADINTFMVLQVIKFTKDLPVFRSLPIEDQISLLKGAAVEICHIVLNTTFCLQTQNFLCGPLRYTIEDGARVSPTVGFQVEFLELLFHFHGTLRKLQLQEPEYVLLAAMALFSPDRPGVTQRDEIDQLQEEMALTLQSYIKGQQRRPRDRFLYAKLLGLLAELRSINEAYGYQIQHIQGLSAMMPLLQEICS
Chain of Thyrotropin receptor (Homo sapiens) (P16473 whole entry, looked up): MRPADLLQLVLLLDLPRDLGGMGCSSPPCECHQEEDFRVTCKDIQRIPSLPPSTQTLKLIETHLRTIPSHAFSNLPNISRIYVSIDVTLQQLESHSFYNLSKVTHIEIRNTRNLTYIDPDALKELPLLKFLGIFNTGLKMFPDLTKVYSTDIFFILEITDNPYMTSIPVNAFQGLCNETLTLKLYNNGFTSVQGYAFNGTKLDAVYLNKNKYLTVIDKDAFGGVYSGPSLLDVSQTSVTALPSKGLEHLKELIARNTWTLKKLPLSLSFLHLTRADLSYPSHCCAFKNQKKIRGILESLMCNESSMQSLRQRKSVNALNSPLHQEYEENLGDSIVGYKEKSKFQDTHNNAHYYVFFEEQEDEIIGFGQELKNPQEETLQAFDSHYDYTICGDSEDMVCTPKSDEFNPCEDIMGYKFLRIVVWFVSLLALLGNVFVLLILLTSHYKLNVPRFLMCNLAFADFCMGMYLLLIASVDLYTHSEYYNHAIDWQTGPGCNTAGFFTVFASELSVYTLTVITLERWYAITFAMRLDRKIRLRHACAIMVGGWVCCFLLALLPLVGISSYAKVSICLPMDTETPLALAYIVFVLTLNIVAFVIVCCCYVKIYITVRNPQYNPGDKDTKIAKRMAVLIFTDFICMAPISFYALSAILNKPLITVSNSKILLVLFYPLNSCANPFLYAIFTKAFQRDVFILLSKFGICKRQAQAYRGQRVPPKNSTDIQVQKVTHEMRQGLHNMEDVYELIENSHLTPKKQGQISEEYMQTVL

CCOC(=O)c1ccccc1
inactive: [1] | [2] | [3] | [4] | [5] | [6] | [7] | [8] | [9] | [10]

[O-][n+]1cccc(CO)c1
inactive: [1] | [2] | [3] | [4] | [5] | [11] | [12] | [13] | [9] | [10]

Clc1cc(Cl)c(Cl)nc1Cl
inactive: [1] | [2] | [3] | [4] | [5] | [11] | [12] | [7] | [8] | [13] | [9] | [10]

CCCCCCCCCCCCCCCCCCO
inactive: [1] | [2] | [3] | [4] | [5] | [11] | [12] | [6] | [13] | [9] | [10]

CC1(C)OC[C@@H](COC(=O)CCc2ccc(OC[C@@H](O)CNCCNC(=O)N3CCOCC3)cc2)O1
inactive: [1] | [2] | [3] | [4] | [5] | [11] | [12] | [7] | [8] | [13] | [9] | [10]

COc1cc(C)nc(-n2nc(C)cc2OC)n1
inactive: [1] | [2] | [3] | [4] | [5] | [12] | [7] | [8] | [13] | [9] | [10]

CCO[Si](OCC)(OCC)c1ccccc1
inactive: [1] | [2] | [3] | [4] | [5] | [6] | [7] | [8] | [13] | [9] | [10]

CC(=O)OCC(=O)[C@@]1(O)[C@H](C)C[C@H]2[C@@H]3CCC4=CC(=O)C=C[C@]4(C)[C@@]3(F)[C@@H](O)C[C@@]21C
inactive: [1] | [2] | [3] | [4] | [5] | [6] | [7] | [8] | [13] | [9] | [10]

NCCCC[C@H](N[C@@H](CCc1ccccc1)C(=O)O)C(=O)N1CCC[C@H]1C(=O)O
inactive: [1] | [2] | [3] | [4] | [5] | [11] | [6] | [9] | [10]

CCC(=O)OCc1ccccc1
inactive: [1] | [2] | [3] | [4] | [5] | [6] | [13] | [9] | [10]

CCN(C=O)CC
inactive: [1] | [2] | [3] | [4] | [5] | [11] | [12] | [6] | [13] | [10]
